High-throughput results (PubChem)
EP2 antag – human EP2 receptor antagonists, primary screen, TR-FRET cAMP, C6 glioma cells; inhibition, % at 25 µM; 0.52% of 260,000 active; C6 glioma cells expressing human EP2; cells stimulated with saturating PGE2; Prostaglandin E2 receptor EP2 subtype (Homo sapiens), P43116; AID 1422, 2008;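 active means percent inhibition above 40 after rounding to a whole number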;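 further: rat C6 glioma host cells with rolipram phosphodiesterase inhibitor present; the protocol text gives 20 µM as final concentration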
EP2 mod – EP2 receptor modulators, cAMP readout, primary screen, cell-based, HTRF cAMP, PGE2 stimulation; Prostaglandin E2 receptor EP2 subtype (Homo sapiens), P43116; EP2-expressing cells, cAMP HTRF FRET, PGE2 co-stimulation; induction, % at 25 µM; 0.83% of 260,000 active; AID 940, 2007;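 active means compounds whose cAMP rise, as percent of the full-agonist control response, exceeds 60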;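 further: rat C6 glioma line stably carrying human EP2 under a CMV promoter; the protocol text gives 20 µM as final concentration; 100% = response of wells given 1 µM PGE2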
S1P4 ag – S1P4 receptor agonists, primary screen, cell-based; S1P4-expressing cell line, agonist reporter assay; Sphingosine 1-phosphate receptor 4 (Homo sapiens), O95977; 0.35% of 220,000 active; activation, % at 4.98 µM; AID 1509, 2009; in the data active means activation above about 11%;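 further: 0% = DMSO vehicle and 100% = reference agonist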
S1P4 antagonist – S1P4 receptor antagonists, primary screen, cell-based; S1P4-expressing cells, antagonist mode, reporter read-out; inhibition, % at 4.98 µM; 0.26% of 220,000 active; AID 1510, 2009; in the data active means inhibition above about 29%;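 further: 0% = wells stimulated with agonist and 100% = vehicle wells without agonist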
S1P3 antag – S1P3 receptor antagonists, primary screen, cell-based. Sphingosine 1-phosphate receptor 3 (Homo sapiens), Q99500. CHO S1P3 NFAT-BLA reporter, FRET fluorescence, antagonist mode. AID 485, 2006. 0.27% of 170,000 active. inhibition, % at 4.98 µM;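 active means inhibition above the plate cutoff, the mean inhibition of test wells on that plate plus 3 SD, cut at about 28% in these data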;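 further: cells challenged with S1P at its EC80 of 0.8 µM; blue over green emission ratio from cleaved BLA substrate after 4 h stimulation; 0% = S1P-stimulated wells and 100% = unstimulated DMSO-only wells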
Target sequence (Q99500 whole entry, looked up): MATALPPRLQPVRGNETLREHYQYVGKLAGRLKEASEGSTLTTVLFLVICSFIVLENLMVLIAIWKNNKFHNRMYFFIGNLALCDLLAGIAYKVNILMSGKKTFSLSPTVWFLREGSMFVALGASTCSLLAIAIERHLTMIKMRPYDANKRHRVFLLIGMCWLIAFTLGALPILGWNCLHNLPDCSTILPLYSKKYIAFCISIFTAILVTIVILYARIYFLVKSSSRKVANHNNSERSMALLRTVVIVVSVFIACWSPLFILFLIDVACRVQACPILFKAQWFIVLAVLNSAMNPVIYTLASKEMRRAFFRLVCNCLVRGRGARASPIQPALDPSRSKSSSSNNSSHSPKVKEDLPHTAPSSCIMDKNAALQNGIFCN
INS promoter inh – inhibitors of insulin promoter-driven GFP, primary screen, imaging, TRM-6 cells (human fetal islet line), eGFP reporter, cell count; reporter expression induced with tamoxifen; inhibition, % at 2 µM; 0.9% of 130,000 active;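 active means inhibition above the mean plus 3 SD, with well images judged a real hit on visual review, cut at about 60% in these data, passing the limit was not always enough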
Numbers without * were called inactive; · = no result shown. In the library only some 2.4% were active in any assay of this set; here they are far more common.

SMILES	EP2 antag	EP2 mod	S1P4 ag	S1P4 antagonist	S1P3 antag	INS promoter inh
O=C(CN1CCOc2ccccc21)NCc1ccc(F)cc1	7.1	8.6	2.2	-9.6	7.0	60.0*
O=C(O)CCCn1cc([N+](=O)[O-])cn1	2.1	17.5	·	·	·	·
Oc1cc(O)c2c(c1)O[C@H](c1cc(O)c(O)c(O)c1)[C@H](O)C2	12.4	-15.2	·	·	·	·
Cc1ccccc1-c1ncc(CN2CCC(O)(c3ccccc3F)CC2)cn1	3.7	-32.4	·	·	·	·
CCOc1ccc(C2NC(=O)C(C#N)=C(S)N2c2ccc(OC)cc2)cc1OC (stereo unspecified)	7.8	11.0	0.0	-21.9	·	80.0*
Cc1cc(C2(c3ccc(O)c(C)c3)C(=O)Nc3ccccc32)ccc1O	6.4	61.4*	0.2	-3.4	·	-126.7
CC(C)NC(=S)N/N=C/c1ccc(N2CCOCC2)cc1	10.0	-2.8	-0.9	-9.1	3.3	·
CCc1sc(C(=O)Nc2cc(Cl)ccc2N2CCCCC2)cc1C	6.7	33.1	0.6	16.9	·	·
Cc1sc2ncn3c(SCC(=O)Nc4ccccc4-c4ccccc4)nnc3c2c1C	17.0	67.2*	·	·	·	·
Cc1ccc(CN2CCN(Cc3ccc(C)o3)[C@@H](C)C2)o1	42.8*	11.5	·	·	·	·
Cc1cc(N2CCN(C(=O)C3CCCO3)CC2)n2nc(-c3cccc(F)c3)cc2n1 (stereo unspecified)	3.5	-10.4	·	·	·	·
CC1=NN(C(=O)c2ccco2)C(O)(c2cccnc2)C1 (stereo unspecified)	4.5	-26.6	·	·	·	·
COc1ccc(N=C2NN=C(c3ccc4c(c3)OCCO4)CS2)cc1	40.8*	-1.8	2.1	-21.5	·	8.6
CCCc1nc2cc(NC(=O)c3sc4ncn(C)c(=O)c4c3C)ccc2n1C	9.6	-44.0	·	·	·	·
N#CC1=C(N)SC(N)=C(C#N)C1c1ccc(C(F)(F)F)cc1	49.3*	13.1	0.8	-8.2	-29.6	-113.2
O=C1OC2CC3CC1CC(O)(C3)C2 (stereo unspecified)	6.3	17.0	0.1	-7.3	-39.9	85.7*
CC1(C)Cn2c(nnc2-c2cccc(O)c2)S1	2.7	13.1	2.5	-22.1	-47.6	90.9*
O=C(COc1ccccc1)Nc1ccc(S(=O)(=O)N2CCOCC2)cc1	52.2*	-9.5	-0.4	-18.1	16.7	21.2
CCOC(=O)c1cccc(-n2c(C)cc(C=O)c2C)c1	4.9	22.7	-0.6	-10.9	13.4	-26.1
COc1cccc(C(=O)N2CCOCC2)c1	9.9	1.1	-1.1	-66.2	9.0	65.0*
O=[N+]([O-])c1ccc2c(N=Nc3ccc4ccccc4c3O)c(O)cc(S(=O)(=O)O)c2c1	50.5*	-39.0	·	·	·	·
O=C(NCCCN1CCC(Cc2ccccc2)CC1)C1CC(=O)N(C2CCCC2)C1 (stereo unspecified)	9.0	17.6	0.4	-12.7	103.5*	·
CCN(CC)S(=O)(=O)c1ccc(-c2nnc(SCc3nnc(-c4ccccc4)o3)o2)cc1	104.8*	25.9	2.2	-0.9	-2.4	·
O=C(Nc1ccc(NC(=O)C2CC2)nc1)c1ccccn1	40.9*	-1.2	0.3	-4.9	·	·
COc1ccc(/C=N/N=C2/NC(=O)C(CC(=O)O)S2)cc1OS(=O)(=O)c1ccccc1 (stereo unspecified)	4.9	11.8	0.1	-9.4	-16.9	·
SMILES	EP2 antag	EP2 mod	S1P4 ag	S1P4 antagonist	S1P3 antag	INS promoter inh
Cc1cccc(NC(=S)NC(=O)C(c2ccccc2)c2ccccc2)n1	4.0	·	1.2	-22.0	·	72.1*
CC(=O)[C@H]1CC[C@@H]2[C@]1(C)CC=C1[C@@]23C=C[C@@]2(C[C@H](O)CC[C@@]12C)[C@H](C(=O)O)[C@@H]3C(=O)O	40.8*	33.8	·	·	·	·
COc1cccc(/C(O)=C2/C(=O)C(=O)N(CCCN(C)C)C2c2ccco2)c1 (stereo unspecified)	15.7	-11.0	·	·	·	·
CC1Cc2ccccc2N1C(=O)C1CCCN(S(=O)(=O)c2cccc3cccnc23)C1 (stereo unspecified)	5.4	-11.5	-0.5	-17.8	81.7*	·
COc1cccc(OC)c1NC(=O)C1CCCN1C(=O)Nc1ccc(C)cc1 (stereo unspecified)	22.9	-16.2	·	·	·	·
COC(=O)c1ccc(C(C(=O)NCc2ccccc2)N(Cc2ccco2)C(=O)c2cnccn2)cc1 (stereo unspecified)	10.2	-10.1	18.5*	1.8	-5.8	-94.1
COc1ccc2cc3[n+](cc2c1OC)CCc1cc2c(cc1-3)OCO2	10.0	4.2	0.4	-0.9	10.9	66.7*
C=CCn1c(SCCN2C(=O)c3ccccc3C2=O)nc2scc(-c3ccccc3)c2c1=O	66.1*	-4.5	-0.4	-7.6	·	·
CC1=NOC(=O)/C1=C/c1ccc(O)cc1	8.0	18.4	0.1	-12.1	-17.3	-8.3
COc1cccc(/C(O)=C2/C(=O)C(=O)N(CCCn3ccnc3)C2c2ccc(C)o2)c1 (stereo unspecified)	7.4	8.1	·	·	·	·
COCCn1c(C)cc(C=C2C(=O)NC(=S)NC2=O)c1C	13.1	-94.3	·	·	·	·
O=C1C=C(c2ccccc2)OC1=O	7.3	-22.2	·	·	·	·
Oc1ccc2ccccc2c1/C=C/c1ccc2c(Br)cc(Br)c(O)c2n1	41.8*	4.3	·	·	·	·
COc1cccc(C(C(=O)NC2CCCC2)N(C(=O)c2ccco2)c2cccc(Cl)c2)c1OC (stereo unspecified)	12.3	13.4	·	·	·	·
CCOC(=O)c1c(N)nn(C(=O)C(C)C)c1-c1ccc(OC)cc1	3.0	48.1	0.3	-6.2	·	79.3*
COc1ccccc1-c1cc(C(F)(F)F)nc(S(=O)(=O)CCCC(=O)Nc2cccnc2Cl)n1	8.3	24.1	-0.7	49.9*	-5.3	73.3*
Cc1sc2ncnc(SCC(=O)NNC(=O)Cc3ccccc3)c2c1C	9.6	23.5	·	·	·	·
CCOC(=O)c1ccc(NC(=O)CSc2nnc(-c3ccco3)n2C)cc1	4.8	-7.6	·	·	·	·
O=C1C=CC(=O)C(C2=C3C(=O)N(CCc4ccccc4)CC(=O)N3CCC2)=C1	89.9*	-53.4	-0.5	-2.0	-12.7	-278.6
O=C(O)CNC(=O)[C@H]1NC(C(F)(F)F)(C(F)(F)F)OC1(C(F)(F)F)C(F)(F)F	42.1*	25.4	·	·	·	·
O=C1Nc2ccccc2C(=O)C1(Cl)Cc1ccccc1 (stereo unspecified)	112.2*	-18.7	0.7	0.3	·	-29.6
